In PubChem BioAssay (EPA / NIEHS):
Values joined by “and” are separate entries in the source; they are usually repeats but may differ in a detail not shown here. Identical values can stand only once. Results filed as inconclusive are left out. The source holds several records for some structures; these can differ, active in one and inactive in another. Active and inactive are the calls of the source. Rule for the calls: active = hit-call score of the fitted dose curve at least 0.9, where 1 is the maximum; inconclusive = response in the unintended direction; inactive = score below 0.9.

These compounds were tested against human Serotonin, 5-Hydroxytryptamine Receptor 5A (5HT5A), HTR5A (gene 3361) (UniProt P47898) (assay: NVS_GPCR_h5HT5A: NovaScreen (NVS) G Protein-Coupled Receptor Assay for human Serotonin, 5-Hydroxytryptamine Receptor 5A (5HT5A) (AID 2283251)).
human Serotonin, 5-Hydroxytryptamine Receptor 5A (5HT5A), HTR5A (gene 3361), sequence (P47898 whole entry, looked up): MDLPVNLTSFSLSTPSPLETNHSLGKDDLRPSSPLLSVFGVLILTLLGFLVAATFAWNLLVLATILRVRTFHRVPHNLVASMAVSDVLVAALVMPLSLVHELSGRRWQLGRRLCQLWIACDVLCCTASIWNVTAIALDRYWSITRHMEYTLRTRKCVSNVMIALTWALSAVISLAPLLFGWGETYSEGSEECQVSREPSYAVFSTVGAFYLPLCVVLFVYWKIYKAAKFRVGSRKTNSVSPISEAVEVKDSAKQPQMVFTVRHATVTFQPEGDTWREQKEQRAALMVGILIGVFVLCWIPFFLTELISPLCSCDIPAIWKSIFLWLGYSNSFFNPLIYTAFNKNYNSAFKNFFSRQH
Protocol: NVS_GPCR_h5HT5A is a biochemical, single-readout assay that uses extracted gene-proteins from HEK293 in a cell-free assay. Measurements were taken 1 hour after chemical dosing in a 96-well plate.NVS_GPCR_h5HT5A is one of one assay component(s) measured or calculated from the NVS_GPCR_h5HT5A assay. It is designed to make measurements of radioligand binding, a form of binding reporter, as detected with scintillation counting signals by Filter-based radiodetection technology.Data from the assay component NVS_GPCR_h5HT5A was analyzed into 1 assay endpoint. This assay endpoint, NVS_GPCR_h5HT5A, was analyzed in the positive analysis fitting direction relative to DMSO as the negative control and baseline of activity. Using a type of binding reporter, loss-of-signal activity can be used to understand changes in the binding as they relate to the gene HTR5A. Furthermore, this assay endpoint can be referred to as a primary readout, because the performed assay has only produced 1 assay endpoint. To generalize the intended target to other relatable targets, this assay endpoint is annotated to the gpcr intended target family, where the subfamily is rhodopsin-like receptor.
Binding assays used specific radioligands (tritiated, iodinated) with non-radioactive competitive displacement ligands in agonist or antagonist protocols (as indicated) and various reference compounds and inhibitors to titrate specific binding to receptors and transporters. Most enzyme assays (CYPs, kinases, phosphatases, proteases, HDACs) used recombinant protein and specific substrates (fluorescence mostly, some colorimetric and radioactive) and inhibitors, followed by a biochemical separation of substrate and product. All assays for the biochemical HTS were initially run in duplicate at a single concentration (10 uM for CYP450 assays and 25 uM for all others). […] Each assay was run with positive and negative controls, and concurrent controls on every plate. The follow-up (secondary) screen tested active chemical-pairs in concentration series, as well as a few additional assays not tested in the primary screen, some selected negative inactives, and several cases re-run in the concentration series for confirmatory purposes.

Structure (SMILES) | AC50 | outcome
O=S(=O)(O)C(F)(F)C(F)(F)C(F)(F)C(F)(F)C(F)(F)C(F)(F)C(F)(F)C(F)(F)F | 35.1 µM (active) and 11.6 µM (active) and 33.8 µM (active) | inactive
O=C(O)C(F)(F)C(F)(F)C(F)(F)C(F)(F)C(F)(F)C(F)(F)C(F)(F)F |  | inactive
CC[C@H](C)[C@H]1O[C@]2(C=C[C@@H]1C)C[C@@H]1C[C@@H](C/C=C(\C)[C@@H](O[C@H]3C[C@H](OC)[C@@H](O[C@H]4C[C@H](OC)[C@@H](O)[C@H](C)O4)[C@H](C)O3)[C@@H](C)/C=C/C=C3\CO[C@@H]4[C@H](O)C(C)=C[C@@H](C(=O)O1)[C@]34O)O2 (tested in a mixture with another compound) | 3.1 µM (active) | 
O=C(Nc1ccccc1)Nc1cnns1 | 3.88 µM (active) | 
CC(C)(C)C(O)/C(=C\c1ccc(Cl)cc1Cl)n1cncn1 (centres undefined) |  | inactive
O=C1c2ccccc2C(=O)N1SC(Cl)(Cl)Cl |  | inactive
Oc1ccc(Cl)cc1Cc1ccccc1 | 25.2 µM (active) [middle of 6 runs] | 
CCCN(CCC)c1c([N+](=O)[O-])cc(C(F)(F)F)cc1[N+](=O)[O-] | 6.21 µM (active) | 
CCC(C)(NC(=O)c1cc(Cl)c(C)c(Cl)c1)C(=O)CCl (centres undefined) |  | inactive
CCCN(CCOc1c(Cl)cc(Cl)cc1Cl)C(=O)n1ccnc1 |  | inactive
O=S1OCC2C(CO1)C1(Cl)C(Cl)=C(Cl)C2(Cl)C1(Cl)Cl (centres undefined) |  | inactive
CCN(CC)C(=O)SCc1ccc(Cl)cc1 |  | inactive
CCC(C)(C)C(=O)OC1=C(c2ccc(Cl)cc2Cl)C(=O)OC12CCCCC2 |  | inactive
